# Reference: the OligoGym collection
# Biological target: ADD2
# Assay: pooled miR-30 sensor sort-seq; sequence = guide strand
# Settings: shRNA
row,Sequence,sensor-assay potency score (higher = more potent)
1,TTCCTCTCCACCTCTTTCTTGT,-0.367
2,TTCACTGCAAGAAACTCCCTTA,0.39
3,TTGTCTCTGCCTCCTTCGCTGG,-1.43
4,TGACTTCACATCTTGTCGGTTT,-0.214
5,TTGTTCTCGAATCTTGTTCCTC,-0.198
6,TCGGTAGACACTGCTGATCTTG,-0.972
7,TTCTAGTTTCTTCCTCTCCACC,-1.02
8,TAGAGGTATCAACATCCGTGTC,-1.2
9,TTGATAGGCGTCATCATGGAGA,-0.575
10,TTTGGTATCCTCGTCTCCCTTG,-0.18
11,TTGACCTCTGATTTAGTCTGAG,0.252
12,TCTTATAGCTCTTCCATCCATC,-0.635
13,TTAGAGGTATCAACATCCGTGT,-0.242
14,TTTCTCTCCATCAAGTTCTAGT,-0.228
15,TATAGCTCTTCCATCCATCATT,-1.04
16,TTGGCTAGTCACTTTGAGCAGC,-0.569
17,TTTGTCTCTGCCTCCTTCGCTG,-0.0606

# Biological target: ADIPOR1
# Assay: as above
# Settings: shRNA
row,Sequence,sensor-assay potency score (higher = more potent)
1,ATGAAGTACATATTTGGTCTGA,-0.176
2,TTGCTCTTCTTCAGCTTTGGGT,-0.543
3,AAACTCTTCCATCTTCTCCATG,-1.3
4,TAGACGGTGTGAAAGAGCCAGG,-1
5,TCTCTGAATGACAATAGACGGT,-0.907
6,TTATTTTTAAAAGCACTTGGGA,-0.469
7,TAGCAGATAGTCGTTGTCCTTT,-0.519
8,TAATTAGAAGAGCAATCCCTGA,-1.23
9,TAGTCGTTGTCCTTTAGCCAGT,-0.984
10,ATAATTAGAAGAGCAATCCCTG,-1.25
11,TAGAAGGAATAATAGAGCCAGG,-1.35
12,TGAATGACAATAGACGGTGTGA,0.0155

# Biological target: ADORA2B
# Assay: as above
# Settings: shRNA
row,Sequence,sensor-assay potency score (higher = more potent)
1,TCCCACTCTTGACATCTGCTTG,-0.99
2,TTGACAACTGAATTGGCATGTG,-0.143
3,TTCATTCGTGGTTCCATCCCAG,-0.119
4,TTAAAAACAAAAGAGTCTGTTA,-0.121
5,AAGTGTAGCGGAAGTCTCGGTT,-0.00274
6,TTCACAATGAAAACCAGCCGTG,-0.942
7,TTAGAATCCATTCAAGCTGTTG,-0.667
8,TATACCATGTAGCTCATGGGGA,-0.182
9,TAAATATATTTGTCAATCCTTG,-0.669
10,TTTTCCACCATAAACAAGGCAG,-0.459
11,ATTTTGTGAAAAGTGTAGCGGA,-0.0457
